# Assays:
# [1] = target: Sphingosine kinase 1 (Homo sapiens) (UniProt Q9NYA1); conditions: at 1 µM;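 further: mean SPHK1 inhibition value reported from the GSK PKIS kinase panel screen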
# [2] = target: T1, Sphingosine kinase 2 (Homo sapiens) (UniProt Q9NRA0); conditions: at 0.1 µM
# T1 sequence (whole entry): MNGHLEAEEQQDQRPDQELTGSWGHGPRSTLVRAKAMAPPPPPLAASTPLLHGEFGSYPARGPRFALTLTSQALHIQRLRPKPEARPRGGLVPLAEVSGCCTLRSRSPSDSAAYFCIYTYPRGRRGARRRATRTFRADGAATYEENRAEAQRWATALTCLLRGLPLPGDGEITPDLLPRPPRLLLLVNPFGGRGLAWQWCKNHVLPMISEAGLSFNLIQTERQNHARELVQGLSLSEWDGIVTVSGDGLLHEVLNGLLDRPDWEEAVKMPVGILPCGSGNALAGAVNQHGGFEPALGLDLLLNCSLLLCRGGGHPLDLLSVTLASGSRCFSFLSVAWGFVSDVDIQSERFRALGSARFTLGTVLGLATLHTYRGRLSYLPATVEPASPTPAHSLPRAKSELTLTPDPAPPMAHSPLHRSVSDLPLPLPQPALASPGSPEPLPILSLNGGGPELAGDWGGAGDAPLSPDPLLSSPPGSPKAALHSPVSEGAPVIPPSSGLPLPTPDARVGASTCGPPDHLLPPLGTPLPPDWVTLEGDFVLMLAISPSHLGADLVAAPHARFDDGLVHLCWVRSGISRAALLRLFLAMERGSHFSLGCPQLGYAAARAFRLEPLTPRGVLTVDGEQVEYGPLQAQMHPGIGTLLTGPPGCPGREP
# [3] = target: T1, Sphingosine kinase 2 (Homo sapiens); conditions: at 1 µM
# [4] = target: Casein kinase II subunit alpha (Homo sapiens) (UniProt P68400); conditions: at 0.1 µM
# [5] = target: Casein kinase II subunit alpha (Homo sapiens) (UniProt P68400); conditions: at 1 µM
# [6] = target: T2, Inhibitor of nuclear factor kappa-B kinase subunit alpha (Homo sapiens) (UniProt O15111); conditions: at 0.1 µM
# T2 sequence (whole entry): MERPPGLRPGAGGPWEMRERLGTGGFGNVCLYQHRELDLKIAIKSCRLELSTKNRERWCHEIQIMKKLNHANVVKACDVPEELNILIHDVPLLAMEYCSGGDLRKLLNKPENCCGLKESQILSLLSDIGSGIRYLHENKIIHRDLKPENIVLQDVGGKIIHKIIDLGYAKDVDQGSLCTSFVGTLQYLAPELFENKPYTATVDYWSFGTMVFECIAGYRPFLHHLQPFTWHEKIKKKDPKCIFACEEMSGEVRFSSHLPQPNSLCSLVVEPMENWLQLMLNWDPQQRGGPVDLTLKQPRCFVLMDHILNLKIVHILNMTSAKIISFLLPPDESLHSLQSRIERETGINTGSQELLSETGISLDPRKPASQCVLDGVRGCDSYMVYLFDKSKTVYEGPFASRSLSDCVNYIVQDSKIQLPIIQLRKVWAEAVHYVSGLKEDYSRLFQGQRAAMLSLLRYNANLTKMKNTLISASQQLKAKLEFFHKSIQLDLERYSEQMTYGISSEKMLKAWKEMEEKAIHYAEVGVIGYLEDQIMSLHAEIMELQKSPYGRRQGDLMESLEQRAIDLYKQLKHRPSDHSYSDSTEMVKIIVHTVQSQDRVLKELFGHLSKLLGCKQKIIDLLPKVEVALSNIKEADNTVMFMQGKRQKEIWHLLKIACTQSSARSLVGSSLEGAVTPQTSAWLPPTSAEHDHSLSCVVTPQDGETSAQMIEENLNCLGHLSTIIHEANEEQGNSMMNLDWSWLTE
# [7] = target: T2, Inhibitor of nuclear factor kappa-B kinase subunit alpha (Homo sapiens); conditions: at 1 µM
# [8] = target: T3, Inhibitor of nuclear factor kappa-B kinase subunit beta (Homo sapiens) (UniProt O14920); conditions: at 0.1 µM
# T3 sequence (whole entry): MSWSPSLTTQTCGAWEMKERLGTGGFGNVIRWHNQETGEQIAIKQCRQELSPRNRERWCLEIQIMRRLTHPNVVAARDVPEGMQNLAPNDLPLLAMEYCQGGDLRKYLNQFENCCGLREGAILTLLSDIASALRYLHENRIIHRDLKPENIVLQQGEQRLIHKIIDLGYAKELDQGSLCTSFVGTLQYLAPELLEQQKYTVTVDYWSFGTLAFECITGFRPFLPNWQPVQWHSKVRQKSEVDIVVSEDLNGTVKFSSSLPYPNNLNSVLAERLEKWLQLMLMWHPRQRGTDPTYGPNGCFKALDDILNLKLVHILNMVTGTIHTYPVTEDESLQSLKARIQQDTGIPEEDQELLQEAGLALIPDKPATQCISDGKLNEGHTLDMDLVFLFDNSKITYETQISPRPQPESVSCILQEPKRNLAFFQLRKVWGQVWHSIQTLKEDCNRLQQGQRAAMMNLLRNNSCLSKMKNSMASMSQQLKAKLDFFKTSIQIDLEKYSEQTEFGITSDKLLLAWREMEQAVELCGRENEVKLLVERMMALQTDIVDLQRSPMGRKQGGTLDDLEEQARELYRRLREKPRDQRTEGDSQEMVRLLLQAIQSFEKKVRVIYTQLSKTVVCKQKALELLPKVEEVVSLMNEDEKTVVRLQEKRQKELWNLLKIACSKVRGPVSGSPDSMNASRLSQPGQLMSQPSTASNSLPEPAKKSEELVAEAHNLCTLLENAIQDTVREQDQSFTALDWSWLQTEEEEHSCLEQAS
# [9] = target: T3, Inhibitor of nuclear factor kappa-B kinase subunit beta (Homo sapiens); conditions: at 1 µM
# [10] = target: T4, Inhibitor of nuclear factor kappa-B kinase subunit epsilon (Homo sapiens) (UniProt Q14164); conditions: at 0.1 µM;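 further: mean inhibition of IKKε reported, from the GSK PKIS dataset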
# T4 sequence (whole entry): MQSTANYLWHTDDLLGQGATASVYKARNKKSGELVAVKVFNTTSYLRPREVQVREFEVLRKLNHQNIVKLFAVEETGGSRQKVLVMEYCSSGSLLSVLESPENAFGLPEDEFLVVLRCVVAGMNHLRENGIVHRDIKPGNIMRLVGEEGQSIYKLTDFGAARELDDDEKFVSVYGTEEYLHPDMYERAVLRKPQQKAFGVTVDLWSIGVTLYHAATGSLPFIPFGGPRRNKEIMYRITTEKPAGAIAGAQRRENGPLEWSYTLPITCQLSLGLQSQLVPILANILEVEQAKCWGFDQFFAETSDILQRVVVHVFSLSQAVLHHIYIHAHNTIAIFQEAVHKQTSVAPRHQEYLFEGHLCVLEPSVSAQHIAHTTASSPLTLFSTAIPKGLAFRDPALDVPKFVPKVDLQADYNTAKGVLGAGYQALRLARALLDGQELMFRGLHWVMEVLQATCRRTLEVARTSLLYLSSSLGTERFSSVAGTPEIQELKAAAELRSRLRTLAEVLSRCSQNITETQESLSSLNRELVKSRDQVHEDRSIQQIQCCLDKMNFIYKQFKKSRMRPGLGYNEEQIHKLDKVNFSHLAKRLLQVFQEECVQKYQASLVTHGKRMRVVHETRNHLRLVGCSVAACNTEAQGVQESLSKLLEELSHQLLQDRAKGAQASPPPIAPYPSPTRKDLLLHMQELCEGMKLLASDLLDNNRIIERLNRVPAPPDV
# Casein kinase II subunit alpha (Homo sapiens), sequence (P68400 whole entry, looked up): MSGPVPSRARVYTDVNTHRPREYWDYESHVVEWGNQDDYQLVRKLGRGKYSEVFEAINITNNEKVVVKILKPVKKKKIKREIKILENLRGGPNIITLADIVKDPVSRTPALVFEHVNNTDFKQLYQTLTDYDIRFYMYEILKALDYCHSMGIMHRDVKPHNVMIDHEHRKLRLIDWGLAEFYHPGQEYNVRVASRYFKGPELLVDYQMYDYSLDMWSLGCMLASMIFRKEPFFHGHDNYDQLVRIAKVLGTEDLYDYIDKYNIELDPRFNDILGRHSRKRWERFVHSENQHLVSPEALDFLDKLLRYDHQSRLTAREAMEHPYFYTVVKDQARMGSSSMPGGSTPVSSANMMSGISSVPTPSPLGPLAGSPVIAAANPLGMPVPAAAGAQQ
# Sphingosine kinase 1 (Homo sapiens), sequence (Q9NYA1 whole entry): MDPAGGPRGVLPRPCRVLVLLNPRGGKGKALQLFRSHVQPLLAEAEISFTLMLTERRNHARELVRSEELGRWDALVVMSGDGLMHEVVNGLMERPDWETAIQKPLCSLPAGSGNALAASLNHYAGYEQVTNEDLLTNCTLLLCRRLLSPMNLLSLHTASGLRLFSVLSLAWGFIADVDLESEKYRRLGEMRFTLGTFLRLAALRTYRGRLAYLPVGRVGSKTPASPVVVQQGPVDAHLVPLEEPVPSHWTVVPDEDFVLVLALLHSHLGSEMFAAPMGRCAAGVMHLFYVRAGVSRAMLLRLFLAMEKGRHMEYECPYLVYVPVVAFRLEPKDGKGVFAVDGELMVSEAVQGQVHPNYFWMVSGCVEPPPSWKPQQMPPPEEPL
smiles,measurement,setting,value
NCc1ccc(-n2c(-c3nonc3N)nc3cnccc32)cc1,inhibition,[1],-0.9%
same,inhibition,[2],0.05%
same,inhibition,[3],-0.74%
same,inhibition,[4],9.32%
same,inhibition,[5],9.93%
same,inhibition,[6],7.27%
same,inhibition,[7],7.43%
same,inhibition,[8],8.87%
same,inhibition,[9],7.17%
same,inhibition,[10],5.51%

# Reference: ChEMBL document CHEMBL1961873, “Compounds: GSK PKIS; Assays: Nanosyn kinase panel” (2012)
